# Measured values: PubChem BioAssay AID651558 (National Center for Advancing Translational Sciences (NCATS), 2012)
# Hit rate of the full screen: of about 1,200 compounds, about 480 (40%) were called active. Not shown: some 29% with an inconclusive outcome. Calls follow the shape of the dose curve; as a rule, active = well fitted inhibition curve with a large enough effect; inconclusive = small, poorly fitted or top-dose-only effect; inactive = no such curve, though single readings can be large or run the other way. The list shows a part of the results.
# Assay: qHTS Assay to Find Inhibitors of Chronic Active B-Cell Receptor Signaling: Hit Validation in Primary Screen; also: nearly all actives have a fitted effect of over 75% in size
# Conditions: ABC-DLBCL IkB-luc/CBR ratio luminescence, 4 h; series mostly up to 46.1 µM
# Excerpt: Diffuse large B-cell lymphoma (DLBCL) is the most common category of non-Hodgkin lymphoma, with ~20,000 new cases per year in the United States. DLBCL should be regarded as a collection of different neoplasms. Microarray gene expression analysis has defined two principal types of DLBCL, named for their similarity to normal B cell stages or activation states: a germinal center B-cell (GCB) type, and an activated B-cell (ABC) type. In ABC-DLBCL, a constitutive high-level activity of the NF-kappaB family of transcription factors has been observed (1) and NF-kappaB target genes are more highly expressed in ABC primary tumors than in GCB tumors. Functional studies have shown a constitutive high-level activity of the IkappaB (inhibitor of kappa-B) kinase (IKK) complex. […] Further analysis of DLBCL primary tumors for NF-kappaB target gene expression imply that although CARD11 is required for constitutive IKK activity in all ABC-DLBCL lines, mutations in CARD11 may be the root cause of IKK activation only in lines or tumors with such mutations. In other words, CARD11 mutations may explain NF-kappaB activation in only 10% of ABC-DLBCL cases. […] This process has been termed 'chronic active BCR signaling' (CABS). The goal of this screen is to find small-molecule inhibitors of the CABS pathway found in ABC-DLBCL lines using a cell-based assay that measures IkappaBalpa stability, which has already been extensively validated in the OCI-Ly3 line (PubChem AID:445; REF: 4). […] A cell-sensor assay for I-kappa-B-alpha stabilization has been developed. The assay uses green (CBG68) and red (CBR) emitting beetle luciferases [Chroma-GloTM developed by Promega Corp.] where the green luciferase is fused to IkappaBalpha and the red luciferase is present in its native state. Both luciferase genes are stably present in the TMD8 human ABC DLBCL cell line, but their expression is under the control of tetracycline-inducible promoters. Following the addition of doxycycline to induce expression of the luciferases, the green luminescence in control cultures rises only slowly because the CBG fusion partner IkappaBalpha is targeted by IKK activity for rapid degradation. In contrast, green luminescence rises rapidly in the presence of proteasome inhibitors or IKK inhibitors. The rise in red luminescence of CBR is not affected by proteasome or IKK inhibitors, and serves as normalization for cell number and nonspecific effects. Compounds were screened as a concentration-titration series that ranged from 46 uM to 3 nM. NIH Molecular Libraries Probe Production Network [MLPCN] NIH Chemical Genomics Center [NCGC] MLPCN Grant: R03 DA031086 PI Name: Dr. R. Eric Davis
# Cells were seeded in 1536-well plates at 5000 cells/4uL in IMDM medium containing 0.5% FBS, w/o phenol red, 1% penicillin/streptomycin. Then, 23 nL of compounds or DMSO were delivered to each well using a pin tool. One uL 20ng/ml doxycycline was then dispensed into white solid 1536-well plates and the plates were incubated at 37C/5% C02 in a cell incubator for 4 hrs. Then 4 uL luminescent substrate mix (in-house prepared: 150 mM Tris-Cl, pH 7.6, 3 mM MgCl2, 1% Triton X-100, 5 mM DTT, 0.2 mM CoA, 0.15 mM ATP, 5 mM D-luciferin, final concentrations) was added to each well. The plate was incubated at r.t. for 10-15 min. The plates were measured on a ViewLux plate reader for green luminescence (540/20 nm filter) and red luminescence (618/8 nm filter). The green and red luminescent signals were corrected for red and green luminescence filter overlap using previously determined filter calibration constants (determined using the procedure outlined in the Promega Technical Manual; REF 4). The %Activity was determined from the ratio of corrected green/red luminescent values. MG132 were used as control. Green luminescent and ratio %Activity was determined by normalizing to the difference in signal between basal cells (0% Activity) and cells incubated with 10 uM of the proteasome inhibitor MG-132 (100% Activity). […]
# Potency is read from the fitted curve at half-maximal effect.
row,Compound,Potency
1,COc1cc2c(c(OC)c1OC)-c1ccc(O)c(=O)cc1C(NC(C)=O)CC2 (stereo unspecified),0.231 µM (active)
2,CCC(=NCCC(c1ccccc1)c1ccccc1)c1c(O)[nH]c(=O)[nH]c1=O,20.6 µM (active)
3,O=C1C(=O)c2cccc3cccc1c23,18.4 µM (active)
4,COc1ccc(C=C2C(=O)N(C)C(=O)N(C)C2=O)cc1COc1ccc(NC(C)=O)cc1,inactive
5,COc1cc2c(cc1O)CC[C@@H]1[C@@H]2CC[C@]2(C)[C@@H](O)CC[C@@H]12,18.4 µM (active)
6,CCCCOCCCn1c(N)c(C(=O)OCCOC)c2nc3ccccc3nc21,inactive
7,COc1ccc(-c2nn(CCC#N)cc2C(=O)Nc2ccc(C(C)=O)cc2)cc1[N+](=O)[O-],inactive
8,COc1ccc(C(=O)Oc2cccc3cccnc23)cc1S(=O)(=O)N1CCOCC1,inactive
9,COc1cc([C@@H]2c3cc4c(cc3[C@H](O)[C@H]3COC(=O)[C@H]23)OCO4)cc(OC)c1OC,0.0461 µM (active)
10,COc1cc(C2c3cc4c(cc3CC3COC(=O)C32)OCO4)cc(OC)c1OC (stereo unspecified),inactive
11,Cc1cc(C)c(C(=O)CN2CCOCC2)c(C)c1,inactive
12,C/C(=N\N1CCCCC1)c1c(O)[nH]c(=O)[nH]c1=O,inactive
13,C#CCOc1cc(C2C3=C(COC3=O)Nc3cc4c(cc32)OCO4)ccc1OC (stereo unspecified),1.46 µM (active)
14,CCc1ccccc1N1C(=O)/C(=C/c2ccc(N3CCN(C)CC3)o2)C(=O)NC1=S,inactive
15,O=c1c2ccccc2nc(/C=C/c2ccc([N+](=O)[O-])o2)n1-c1ccc(O)cc1,4.11 µM (active)
16,C=CC[C@@H](CC/C=C/C=C/CC/C=C\[C@@H]1CSC([C@@H]2C[C@@H]2C)=N1)OC,0.82 µM (active)
17,CN(C)C(=S)SSC(=S)N(C)C,16.4 µM (active)
18,CC[C@]12CC[C@H](O)CC1=CCC1C2CC[C@]2(C)C(=O)CCC12 (stereo partly specified),inactive
19,O=c1c2ccccc2[se]n1-c1ccccc1,20.6 µM (active)
20,CCNC(=O)[C@H]1O[C@@H](n2cnc3c(N)ncnc32)[C@H](O)[C@@H]1O,0.13 µM (active)
21,COc1cc2c(c(OC)c1OC)-c1ccc(O)cc1[C@@H](NC(C)=O)CC2,0.461 µM (active)
